Data: PubChem BioAssay (NCI)
Compounds without any hit were thinned out: in the full panel of roughly 83,000, 20% have a hit.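 Single-concentration screen, 48 h exposure, 96-well plates. Endpoint: percent growth. Below 10 = active.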 Values without a mark were called inactive. Activity calls are given as the source filed them.

Experiments:
Experiment in all cases: NCI-60 one-dose screen, 48 h (100 = growth as untreated, 0 = no growth, -100 = all killed)
Details in all cases: 10 µM unless noted
DU-145 prostate = test system: DU-145 prostate
MALME-3M melanoma = test system: MALME-3M melanoma
MDA-MB-231 breast = test system: MDA-MB-231 breast
RXF 393 renal = test system: RXF 393 renal
SF-268 CNS = test system: SF-268 CNS
SF-295 CNS = test system: SF-295 CNS
SF-539 CNS = test system: SF-539 CNS
UACC-257 melanoma = test system: UACC-257 melanoma
M14 melanoma = test system: M14 melanoma
K-562 leukemia = test system: K-562 leukemia

## COc1cc(/C=C\c2cc(OC)c(OC)c(OC)c2)cc(N)c1OC
DU-145 prostate
  growth: 110%
MALME-3M melanoma
  growth: 77.9%
MDA-MB-231 breast
  growth: 88.6%
RXF 393 renal
  growth: 105%
SF-268 CNS
  growth: 93.3%
SF-295 CNS
  growth: 73.7%
SF-539 CNS
  growth: 84.3%
UACC-257 melanoma
  growth: 87.5%
M14 melanoma
  growth: 66.1%

## CN[C@@H](C)C(=O)N[C@H]1CCS[C@H]2CC(C)(C)[C@@H](C(=O)N[C@H]3c4ccccc4C[C@H]3OCC#CC#CCO[C@@H]3Cc4ccccc4[C@@H]3NC(=O)[C@H]3N4C(=O)[C@@H](NC(=O)[C@H](C)NC)CCS[C@H]4CC3(C)C)N2C1=O
DU-145 prostate
  growth: 101%
K-562 leukemia
  growth: 100%
MALME-3M melanoma
  growth: -42.8% (active)
MDA-MB-231 breast
  growth: -51.2% (active)
RXF 393 renal
  growth: 2.22% (active)
SF-268 CNS
  growth: 124%
SF-295 CNS
  growth: 86.8%
SF-539 CNS
  growth: -43.6% (active)
UACC-257 melanoma
  growth: 101%
M14 melanoma
  growth: 103%

## CC(=O)[C@@H]1CC[C@]2(C(N)=O)CC[C@]3(C)[C@H](CC[C@@H]4[C@@]5(C)CCCNC(C)(C)[C@@H]5CC[C@]43C)[C@@H]12
DU-145 prostate
  growth: 91.6%
MALME-3M melanoma
  growth: 90%
MDA-MB-231 breast
  growth: 106%
RXF 393 renal
  growth: 69.5%
SF-268 CNS
  growth: 80.2%
SF-295 CNS
  growth: 86.6%
SF-539 CNS
  growth: 90.1%
UACC-257 melanoma
  growth: 94.4%
M14 melanoma
  growth: 77.5%

## C=C(C)[C@@H]1CC[C@]2(CN)CC[C@]3(C)[C@H](CC[C@@H]4[C@@]5(C)CCCNC(C)(C)[C@@H]5CC[C@]43C)[C@@H]12
DU-145 prostate
  growth: -53.5% (active)
K-562 leukemia
  growth: -56.1% (active)
MALME-3M melanoma
  growth: -70.5% (active)
MDA-MB-231 breast
  growth: -79.7% (active)
RXF 393 renal
  growth: -87.4% (active)
SF-268 CNS
  growth: 22.9%
SF-295 CNS
  growth: -59.6% (active)
SF-539 CNS
  growth: -31.8% (active)
UACC-257 melanoma
  growth: 46.3%
M14 melanoma
  growth: -77.7% (active)

## O=C(C1CCC1)N1N=C(c2ccc(-n3ccc(C(F)(F)F)n3)cc2)CC1c1ccc[nH]1 (stereo not given)
DU-145 prostate
  growth: 103%
K-562 leukemia
  growth: 77.4%
MALME-3M melanoma
  growth: 98.6%
MDA-MB-231 breast
  growth: 83.1%
RXF 393 renal
  growth: 115%
SF-268 CNS
  growth: 102%
SF-295 CNS
  growth: 95%
SF-539 CNS
  growth: 98%
UACC-257 melanoma
  growth: 92.2%
M14 melanoma
  growth: 93.2%

## O=C(Nc1ccc(-c2ccc3c(c2)NC(=O)/C3=C\c2ccc[nH]2)cc1)NC1CC1
DU-145 prostate
  growth: 103%
K-562 leukemia
  growth: 92.5%
MALME-3M melanoma
  growth: 105%
MDA-MB-231 breast
  growth: 101%
RXF 393 renal
  growth: 99.1%
SF-268 CNS
  growth: 103%
SF-295 CNS
  growth: 90.8%
SF-539 CNS
  growth: 71.5%
UACC-257 melanoma
  growth: 117%
M14 melanoma
  growth: 94%

## O=C(CCN1CCCC1)Nc1ccc2c(Nc3ccc(F)cc3)c3ccccc3nc2c1
DU-145 prostate
  growth: -46% (active)
K-562 leukemia
  growth: 0.179% (active)
MALME-3M melanoma
  growth: -90.1% (active)
MDA-MB-231 breast
  growth: -17.2% (active)
RXF 393 renal
  growth: 7.89% (active)
SF-268 CNS
  growth: 16.3%
SF-295 CNS
  growth: 15.2%
SF-539 CNS
  growth: -74.5% (active)
UACC-257 melanoma
  growth: -57.1% (active)
M14 melanoma
  growth: -80.7% (active)

## C#CCNC(=O)[C@H](Cc1ccccc1)NC(=O)[C@]12CC[C@@H](C(=C)C)[C@@H]1[C@H]1CC[C@@H]3[C@@]4(C)CCC(=O)C(C)(C)[C@@H]4CC[C@@]3(C)[C@]1(C)CC2
DU-145 prostate
  growth: 91.6%
K-562 leukemia
  growth: 31.8%
MALME-3M melanoma
  growth: 88.8%
MDA-MB-231 breast
  growth: 79.1%
RXF 393 renal
  growth: 82.9%
SF-268 CNS
  growth: 74.3%
SF-295 CNS
  growth: 73.4%
SF-539 CNS
  growth: 99.9%
UACC-257 melanoma
  growth: 59.4%
M14 melanoma
  growth: 81.7%

## CN1C(N2CCN(S(=O)(=O)c3ccccc3)CC2)=NS(=O)(=O)c2ccccc21
DU-145 prostate
  growth: 139%
MALME-3M melanoma
  growth: 103%
MDA-MB-231 breast
  growth: 104%
RXF 393 renal
  growth: -6.07% (active)
SF-268 CNS
  growth: 101%
SF-295 CNS
  growth: 39.9%
SF-539 CNS
  growth: 111%
UACC-257 melanoma
  growth: 61.5%
M14 melanoma
  growth: 99.8%

## O=C(O)c1ccc(-c2nn(-c3ccc(C(F)(F)F)cc3)cc2CNc2ccc(Oc3ccccc3)cc2)cc1
DU-145 prostate
  growth: 95.5%
K-562 leukemia
  growth: 65.3%
MALME-3M melanoma
  growth: 107%
MDA-MB-231 breast
  growth: 91.4%
RXF 393 renal
  growth: 88.4%
SF-268 CNS
  growth: 79.5%
SF-295 CNS
  growth: 72.7%
SF-539 CNS
  growth: 89.6%
UACC-257 melanoma
  growth: 102%
M14 melanoma
  growth: 84.6%

## NC(=NCc1ccccc1)C(N=Nc1ccccc1)C(=O)NCc1ccccc1 (stereo not given)
DU-145 prostate
  growth: 94.4%
K-562 leukemia
  growth: 25.2%
MALME-3M melanoma
  growth: 133%
MDA-MB-231 breast
  growth: 68.3%
RXF 393 renal
  growth: 72.6%
SF-268 CNS
  growth: 53.5%
SF-295 CNS
  growth: 53.9%
SF-539 CNS
  growth: 50.3%
UACC-257 melanoma
  growth: 95.4%
M14 melanoma
  growth: 82.9%

## COc1cc(C2C3=C(COC3=O)N(CCO)c3cc4c(cc32)OCO4)cc(OC)c1OC (stereo not given)
DU-145 prostate
  growth: 5.4% (active)
MALME-3M melanoma
  growth: 56.3%
MDA-MB-231 breast
  growth: -1.03% (active)
RXF 393 renal
  growth: -5.54% (active)
SF-268 CNS
  growth: 41.3%
SF-295 CNS
  growth: 21.4%
SF-539 CNS
  growth: -51.6% (active)
UACC-257 melanoma
  growth: 60.8%
M14 melanoma
  growth: -19.6% (active)

## Cc1cccc(-c2cn3ccnc3c(-c3ccc4ncn(Cc5ccccc5)c4c3)n2)c1
DU-145 prostate
  growth: 85.8%
MALME-3M melanoma
  growth: 125%
MDA-MB-231 breast
  growth: 71.6%
RXF 393 renal
  growth: 98%
SF-268 CNS
  growth: 92.8%
SF-295 CNS
  growth: 85.7%
SF-539 CNS
  growth: 92.7%
UACC-257 melanoma
  growth: 120%
M14 melanoma
  growth: 102%

## COc1cc2c(c(OC)c1OC)CCC(c1cccc(NC(=O)c3cccc(Br)c3)c1)O2 (stereo not given)
DU-145 prostate
  growth: 91.9%
K-562 leukemia
  growth: 88%
MALME-3M melanoma
  growth: 100%
MDA-MB-231 breast
  growth: 92.6%
RXF 393 renal
  growth: 87.6%
SF-268 CNS
  growth: 87.1%
SF-295 CNS
  growth: 92.5%
SF-539 CNS
  growth: 97.7%
UACC-257 melanoma
  growth: 81.6%
M14 melanoma
  growth: 90.5%

## CC(C)N1C(=O)/C(=C2\SC(=S)N(C(C)C)C2=O)SC1=S
DU-145 prostate
  growth: 93.6%
K-562 leukemia
  growth: 93%
MALME-3M melanoma
  growth: 82.6%
MDA-MB-231 breast
  growth: 81%
RXF 393 renal
  growth: 104%
SF-268 CNS
  growth: 94.5%
SF-295 CNS
  growth: 101%
SF-539 CNS
  growth: 85.1%
UACC-257 melanoma
  growth: 95.8%
M14 melanoma
  growth: 95%
